Source: PubChem
INS-1E GSIS act – GLuc luminescence reporter in INS-1E cells, primary screen for activators of glucose-dependent secretion of insulin; INS-1E GLuc reporter insulin secretion, 2-3 h; activation, % at 16.6 µM; AID 743287; hit rate 0.61% among 370,000;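 active = lowest replicate activation of at least 40%, so every replicate reaches that level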;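 also: 0% = median of neutral control wells and 100% = median of IBMX positive control wells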
PGC1a acetyl inh – lowers PGC1a acetylation signal in U2OS cells; AlphaScreen anti-acetyl-lysine; with virally co-expressed GCN5 acetyltransferase; inhibition, % at 15.6 µM; hit rate 0.17% among 350,000;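 active = every replicate shows inhibition of at least 40%; inconclusive = mean inhibition at least 40% but some replicate below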;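 also: 0% = neutral control wells and 100% = positive control wells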
DENV2 CPE – DENV2-induced cell death inhibition; DENV2-infected cells, cytopathic effect rescue, plate reader; CPE inhibition, % at 9.99 µM; hit rate 1.7% among 350,000; in the data active = CPE inhibition above about 20%, passing the limit was not always enough; inconclusive = no clear call, values can overlap the other calls; tested in BHK-21 cells;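 also: 0% = median of neutral control wells and 100% = median of positive control wells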
Ecoli rRNA inh – inhibitors of bacterial rRNA selective over humanized ribosomes; GFP signal change (wild-type ribosome), % (test concentration not listed); E. coli WT GFP vs humanized-ribosome RFP mutants, fluorescence, 24 h; hits give low values; DMSO median 0, no signal -100; hit rate 1.6% among 350,000;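 active = significant combined selectivity score with lowered wild-type GFP, culture density cut under 30%, mutant RFP and density less affected; inactive = any of these conditions unmet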
ERAP1 inh – ERAP1 (human) enzyme inhibition; Q9NZ08; recombinant ERAP1, Leu-AMC fluorescence, 60 min; inhibition, % at 10.7 µM; hit rate 0.15% among 340,000;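 active = mean replicate inhibition of at least 30%, or all replicates individually reaching that 30% level; inactive = mean below 30% and not every replicate reaching it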;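 also: 0% = neutral control wells and 100% = L-leucinethiol positive control wells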
Active calls of the source: *; ? = inconclusive; . = no result shown. An excerpt weighted towards active compounds, which were near 3.2% of everything screened.

SMILES	INS-1E GSIS act	PGC1a acetyl inh	DENV2 CPE	Ecoli rRNA inh	ERAP1 inh
CC(C)NC(=O)Nc1ccc2c(c1)C(=O)N([C@H](C)CO)C[C@@H](C)[C@H](CN(C)C(=O)Nc1ccc(C(F)(F)F)cc1)OCCCC[C@@H](C)O2	-6	10	50*	-1	-3
COCC(=O)N(C)C[C@@H]1Oc2ncc(-c3ccc(C#N)cc3)cc2C(=O)N([C@H](C)CO)C[C@@H]1C	9	8	0	-3	1
C[C@@H]1CN([C@@H](C)CO)C(=O)c2cc(C3=CCCCC3)cnc2O[C@@H]1CN(C)Cc1cccnc1	22	0	20*	4	-1
C[C@H]1CN([C@@H](C)CO)C(=O)Cc2cc(NS(=O)(=O)c3ccccc3)ccc2O[C@H]1CN(C)S(=O)(=O)c1ccc(F)cc1	-5	4	11	-1	.
C[C@H]1CN([C@@H](C)CO)C(=O)CCCn2cc(nn2)CO[C@@H]1CN(C)Cc1ccncc1	-8	0	-4	4	2
Cc1ccc(S(=O)(=O)Nc2ccc3c(c2)CC(=O)N([C@@H](C)CO)C[C@H](C)[C@@H](CN(C)C(=O)Nc2cccc4ccccc24)O3)cc1	-7	-9	33*	4	-5
CC(C)NC(=O)Nc1ccc2c(c1)C(=O)N([C@H](C)CO)C[C@@H](C)[C@H](CN(C)C(=O)Nc1ccc(C(F)(F)F)cc1)OCCCC[C@H](C)O2	9	-2	?	-2	-2
C[C@@H]1CN([C@@H](C)CO)C(=O)c2cc(-c3cccnc3)cnc2O[C@@H]1CN(C)Cc1ccc(-c2ccccc2)cc1	-18	4	37*	-5	-2
O=C(C[C@H]1CC[C@H](NC(=O)C2CC2)[C@@H](CO)O1)NC1CCC1	-10	4	3	1	-1
COc1ccc(S(=O)(=O)Nc2ccc3c(c2)CC(=O)N([C@@H](C)CO)C[C@@H](C)[C@H](CN(C)Cc2ccncc2)O3)cc1	16	-9	-6	-2	0
C[C@@H]1CCCCO[C@H](CN(C)C(=O)Nc2ccc(C(F)(F)F)cc2)[C@@H](C)CN([C@@H](C)CO)C(=O)c2cc(NC(=O)Cc3ccccc3)ccc2O1	-10	8	42*	0	.
C[C@H]1CCCCO[C@@H](CN(C)C(=O)Nc2ccc(C(F)(F)F)cc2)[C@@H](C)CN([C@@H](C)CO)C(=O)c2cc(NC(=O)Cc3ccccc3)ccc2O1	3	24	19	2	.
Cc1nn(C)cc1NC(=O)C[C@H]1CC[C@H]2[C@@H](COc3ccc(NC(=O)C(C)C)cc3C(=O)N2C)O1	4	-2	2	2	.
C[C@H](CO)N1C[C@H](C)[C@H](CN(C)Cc2cccc(F)c2)Oc2ncc(C3=CCCCC3)cc2C1=O	-7	0	23*	4	0
Cc1ccc(S(=O)(=O)Nc2ccc3c(c2)CC(=O)N([C@H](C)CO)C[C@@H](C)[C@@H](CN(C)C(=O)Nc2cccc4ccccc24)O3)cc1	-8	-17	17	1	-2
C[C@H](CO)N1C[C@H](C)[C@@H](CN(C)Cc2cccnc2)Oc2ncc(C3=CCCCC3)cc2C1=O	-4	-29	2	0	-3
Cc1ccc(S(=O)(=O)Nc2ccc3c(c2)CC(=O)N([C@H](C)CO)C[C@H](C)[C@@H](CN(C)C(=O)Nc2cccc4ccccc24)O3)cc1	-3	-11	96*	1	-3
C[C@@H]1CN([C@H](C)CO)C(=O)c2cc(-c3cccnc3)cnc2O[C@H]1CN(C)Cc1ccc(-c2ccccc2)cc1	-37	-9	-5	4	0
C[C@H]1CCCCO[C@@H](CN(C)C(=O)Nc2ccccc2)[C@@H](C)CN([C@@H](C)CO)C(=O)c2cc(NC(=O)Nc3ccc(C(F)(F)F)cc3)ccc2O1	16	-2	36*	3	.
COc1ccc(S(=O)(=O)Nc2ccc3c(c2)CC(=O)N([C@@H](C)CO)C[C@H](C)[C@@H](CN(C)C(=O)Nc2cccc4ccccc24)O3)cc1	5	-6	-2	-1	0
